Measured values reported in PubChem BioAssay (EPA / NIEHS).
Calls of active or inactive are those of the source. How the source made its calls: active means hit-call score of the fitted dose curve at least 0.9, where 1 is the maximum; inactive means score below 0.9.

Columns and labels:
Conditions in all cases: mRNA level, 48 h; actives raise or lower the signal
[1] = read-out: Insulin-like growth factor-binding protein 1 (IGFBP1), IGFBP1 (gene 3484); assay: LTEA_HepaRG_IGFBP1: Life Technologies and Expression Analysis (LTEA) Assay for Insulin-like growth factor-binding protein 1 (IGFBP1) using HepaRG (AID 2283508)
In short: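 Thawed HepaRG cells are plated for 48 h, switched to serum-free induction medium, then dosed in duplicate for another 48 h (100 uM top, half-log steps). Lysates in RLT go to qRT-PCR, and gain or loss of signal is fitted relative to vehicle.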

[2] = read-out: Interleukin 6 (IL6), IL6 (gene 3569); assay: LTEA_HepaRG_IL6: Life Technologies and Expression Analysis (LTEA) Assay for Interleukin 6 (IL6) using HepaRG (AID 2283509)
In short: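 HepaRG cells exposed in duplicate for 48 h to eight half-log concentrations, top 100 uM, in 0.5% DMSO serum-free induction medium. mRNA measured by qRT-PCR, normalized to ACTB, GAPDH and POLR2A. Bidirectional fit versus DMSO.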

[3] = read-out: Potassium channel subfamily K member 1 (KCNK1), KCNK1 (gene 3775); assay: LTEA_HepaRG_KCNK1: Life Technologies and Expression Analysis (LTEA) Assay for Potassium channel subfamily K member 1 (KCNK1) using HepaRG (AID 2283511)
In short: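 Differentiated HepaRG cells, 48 h exposure in serum-free induction medium with 0.5% DMSO; 8 concentrations, half-log from 100 uM, duplicate. KCNK1 mRNA by qRT-PCR, normalized to ACTB, GAPDH, POLR2A; bidirectional fit vs DMSO.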

[4] = read-out: Keratin 19 (KRT19), KRT19 (gene 3880); assay: LTEA_HepaRG_KRT19: Life Technologies and Expression Analysis (LTEA) Assay for Keratin 19 (KRT19) using HepaRG (AID 2283512)
In short: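 KRT19 transcript levels, measured by Fluidigm qRT-PCR against three housekeeping genes, are fitted for gain or loss of signal relative to DMSO. Human HepaRG cells receive test chemicals (top 100 uM, half-log steps, 0.5% DMSO) for 48 hours.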

[5] = read-out: JUN Transcription Factor, JUN (gene 3725); assay: LTEA_HepaRG_JUN: Life Technologies and Expression Analysis (LTEA) Assay for JUN Transcription Factor using HepaRG (AID 2283513)
In short: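 Differentiated HepaRG cells were exposed to chemicals for 48 h in serum-free induction medium, 8 concentrations from 100 uM in half-log steps, 0.5% DMSO vehicle, in duplicate. JUN mRNA was quantified by TaqMan qRT-PCR, normalized to ACTB, GAPDH, POLR2A.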

[6] = read-out: Lipase C (LIPC), LIPC (gene 3990); assay: LTEA_HepaRG_LIPC: Life Technologies and Expression Analysis (LTEA) Assay for Lipase C (LIPC) using HepaRG (AID 2283514)
In short: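 HepaRG cells, 48 h after plating, treated in duplicate for 48 h in serum-free induction medium over 8 half-log concentrations from 100 uM, 0.5% DMSO. LIPC mRNA by TaqMan qRT-PCR normalized to ACTB/GAPDH/POLR2A; bidirectional fit versus DMSO.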

[7] = read-out: Lipoprotein lipase (LPL), LPL (gene 4023); assay: LTEA_HepaRG_LPL: Life Technologies and Expression Analysis (LTEA) Assay for Lipoprotein lipase (LPL) using HepaRG (AID 2283515)
In short: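 Differentiated HepaRG cells, plated 48 h, then exposed 48 h in serum-free induction medium to 8 concentrations (top 100 uM, half-log steps) in 0.5% DMSO, duplicate. LPL mRNA measured by qRT-PCR, normalized to ACTB, GAPDH and POLR2A.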

[8] = read-out: MicroRNA 122 (MIR122), gene 406906; assay: LTEA_HepaRG_MIR122: Life Technologies and Expression Analysis (LTEA) Assay for MicroRNA 122 (MIR122) using HepaRG (AID 2283516); further: the transcript read is the microRNA miR-122
In short: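 Differentiated human HepaRG cells were exposed 48 h in serum-free induction medium to eight half-log concentrations (top 100 uM, 0.5% DMSO). Transcript level was measured by TaqMan qRT-PCR, normalized to ACTB, GAPDH and POLR2A, and fitted bidirectionally versus DMSO.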

[9] = read-out: matrix metalloproteinase-10 (MMP10), MMP10 (gene 4319); assay: LTEA_HepaRG_MMP10: Life Technologies and Expression Analysis (LTEA) Assay for matrix metalloproteinase-10 (MMP10) using HepaRG (AID 2283517)
In short: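 Differentiated HepaRG cells in serum-free induction medium exposed 48 h in duplicate to 8-point half-log series up to 100 uM in 0.5% DMSO. mRNA quantified by qRT-PCR, normalised to ACTB, GAPDH, POLR2A; bidirectional fit versus DMSO.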

MYC, MYC (gene 4609) = assay: LTEA_HepaRG_MYC: Life Technologies and Expression Analysis (LTEA) Assay for MYC using HepaRG (AID 2283518)
In short: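 HepaRG, ~100,000 cells/well, collagen I; 48 h plating; serum-free induction medium; 48 h dosing, duplicate, 100 uM top, half-log, 0.5% DMSO; total RNA → qRT-PCR MYC; gain/loss fit vs DMSO.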

[10] = read-out: matrix metalloproteinase-3 (MMP3), MMP3 (gene 4314); assay: LTEA_HepaRG_MMP3: Life Technologies and Expression Analysis (LTEA) Assay for matrix metalloproteinase-3 (MMP3) using HepaRG (AID 2283519)
In short: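 HepaRG cells (~100,000/well) in serum-free induction medium were dosed in duplicate for 48 h with an 8-point half-log series from 100 uM, 0.5% DMSO. MMP3 mRNA was quantified by Fluidigm TaqMan qRT-PCR, normalized to three housekeeping genes.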

[11] = read-out: Paternally Expressed 10 (PEG10), PEG10 (gene 23089); assay: LTEA_HepaRG_PEG10: Life Technologies and Expression Analysis (LTEA) Assay for Paternally Expressed 10 (PEG10) using HepaRG (AID 2283520)
In short: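 Differentiated HepaRG cells, plated 48 h then switched to serum-free induction medium, were exposed in duplicate for 48 h to eight half-log concentrations topping at 100 uM in 0.5% DMSO. PEG10 mRNA was quantified by TaqMan qRT-PCR, normalised to ACTB, GAPDH and POLR2A.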

[12] = read-out: Nuclear factor NF-kappa-B p105 subunit (Homo sapiens) (UniProt P19838); assay: LTEA_HepaRG_NFKB1: Life Technologies and Expression Analysis (LTEA) Assay for Nuclear Factor Kappa B Subunit 1 (NFKB1) using HepaRG (AID 2283521);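 further: TaqMan qRT-PCR transcript normalised to ACTB GAPDH and POLR2A housekeeping genes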
In short: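 Differentiated human HepaRG cells in serum-free induction medium with 0.5% DMSO were exposed for 48 h to eight half-log concentrations, top 100 uM, in duplicate. NFKB1 mRNA measured by Fluidigm TaqMan qRT-PCR, normalised to ACTB, GAPDH and POLR2A; bidirectional fit versus DMSO.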

[13] = read-out: Protein phosphatase 2A (PPP2R4), PTPA (gene 5524); assay: LTEA_HepaRG_PPP2R4: Life Technologies and Expression Analysis (LTEA) Assay for Protein phosphatase 2A (PPP2R4) using HepaRG (AID 2283522)
In short: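 Differentiated HepaRG cells in serum-free induction medium were exposed in duplicate for 48 h to eight concentrations, top 100 uM with half-log dilutions, in 0.5% DMSO. PPP2R4 mRNA was quantified by TaqMan qRT-PCR, normalized to ACTB, GAPDH and POLR2A.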

[14] = read-out: Phosphatase and tensin (PTEN), PTEN (gene 5728); assay: LTEA_HepaRG_PTEN: Life Technologies and Expression Analysis (LTEA) Assay for Phosphatase and tensin (PTEN) using HepaRG (AID 2283523)
In short: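 HepaRG cells, 48 h after plating, exposed in duplicate for 48 h in serum-free induction medium to 8 half-log concentrations up to 100 uM (0.5% DMSO). PTEN mRNA by qRT-PCR, normalized to ACTB, GAPDH, POLR2A; bidirectional fit versus DMSO.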

[15] = read-out: solute carrier (SLC22A1), SLC22A1 (gene 6580); assay: LTEA_HepaRG_SLC22A1: Life Technologies and Expression Analysis (LTEA) Assay for solute carrier (SLC22A1) using HepaRG (AID 2283524)
In short: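 Differentiated human HepaRG cells in serum-free induction medium, exposed 48 h in duplicate to 8-point half-log series from 100 µM top in 0.5% DMSO. SLC22A1 mRNA by TaqMan qRT-PCR normalized to ACTB, GAPDH, POLR2A; bidirectional fit versus DMSO.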

[16] = read-out: Pyruvate Dehydrogenase Kinase 4 (PDK4), PDK4 (gene 5166); assay: LTEA_HepaRG_PDK4: Life Technologies and Expression Analysis (LTEA) Assay for Pyruvate Dehydrogenase Kinase 4 (PDK4) using HepaRG (AID 2283525)
In short: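 HepaRG cells plated 48 h, then switched to serum-free induction medium and exposed in duplicate for 48 h to 8 half-log concentrations from 100 uM in 0.5% DMSO. PDK4 mRNA measured by qRT-PCR, normalized to ACTB, GAPDH and POLR2A; bidirectional fit versus DMSO.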

[17] = read-out: NAD(P)H dehydrogenase [quinone] 1 (NQO1), NQO1 (gene 1728); assay: LTEA_HepaRG_NQO1: Life Technologies and Expression Analysis (LTEA) Assay for NAD(P)H dehydrogenase [quinone] 1 (NQO1) using HepaRG (AID 2283526)
In short: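 Differentiated HepaRG cells, plated 48 h and then switched to serum-free induction medium, were exposed in duplicate for 48 h to 8-point half-log concentrations up to 100 uM in 0.5% DMSO. mRNA measured by qRT-PCR, normalized to ACTB, GAPDH, POLR2A; bidirectional fit versus DMSO.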

[18] = read-out: Nuclear factor erythroid 2-related factor 2 (Homo sapiens) (UniProt Q16236); assay: LTEA_HepaRG_NFE2L2: Life Technologies and Expression Analysis (LTEA) Assay for Nuclear factor erythroid 2-related factor 2 (NFE2L2) Transcription Factor using HepaRG (AID 2283527);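 further: TaqMan qRT-PCR transcript level normalised to ACTB GAPDH and POLR2A housekeeping genes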
In short: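 Differentiated human HepaRG cells, serum-free induction medium, exposed 48 h in duplicate to eight half-log concentrations up to 100 uM in 0.5% DMSO. NFE2L2 mRNA by Fluidigm TaqMan qRT-PCR, normalised to ACTB, GAPDH, POLR2A; bidirectional change versus DMSO.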

[19] = read-out: Interleukin 6 Receptor (IL6R), IL6R (gene 3570); assay: LTEA_HepaRG_IL6R: Life Technologies and Expression Analysis (LTEA) Assay for Interleukin 6 Receptor (IL6R) using HepaRG (AID 2283510)
In short: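 Differentiated human HepaRG cells, plated 48 h then switched to serum-free induction medium, were dosed in duplicate for 48 h at eight half-log concentrations up to 100 uM in 0.5% DMSO. IL6R mRNA quantified by qRT-PCR, normalized to ACTB/GAPDH/POLR2A; bidirectional fit versus DMSO.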

Measured: outcome

Nuclear factor erythroid 2-related factor 2 (Homo sapiens), sequence (Q16236 whole entry, looked up): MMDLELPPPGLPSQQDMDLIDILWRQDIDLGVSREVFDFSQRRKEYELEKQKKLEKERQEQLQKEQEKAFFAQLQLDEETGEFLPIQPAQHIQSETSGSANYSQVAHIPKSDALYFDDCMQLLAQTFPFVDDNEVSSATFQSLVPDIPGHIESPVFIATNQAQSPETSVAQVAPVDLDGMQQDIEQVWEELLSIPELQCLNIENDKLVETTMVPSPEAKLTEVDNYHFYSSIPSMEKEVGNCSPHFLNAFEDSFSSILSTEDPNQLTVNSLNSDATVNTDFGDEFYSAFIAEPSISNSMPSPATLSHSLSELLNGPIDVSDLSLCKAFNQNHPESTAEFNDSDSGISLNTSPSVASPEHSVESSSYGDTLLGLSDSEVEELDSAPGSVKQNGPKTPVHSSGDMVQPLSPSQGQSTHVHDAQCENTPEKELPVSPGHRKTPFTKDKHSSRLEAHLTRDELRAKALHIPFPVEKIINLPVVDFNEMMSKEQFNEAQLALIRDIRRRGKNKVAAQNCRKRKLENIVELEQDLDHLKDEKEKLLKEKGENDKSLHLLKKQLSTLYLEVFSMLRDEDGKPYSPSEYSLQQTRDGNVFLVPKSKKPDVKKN
Nuclear factor NF-kappa-B p105 subunit (Homo sapiens), sequence (P19838 whole entry, looked up): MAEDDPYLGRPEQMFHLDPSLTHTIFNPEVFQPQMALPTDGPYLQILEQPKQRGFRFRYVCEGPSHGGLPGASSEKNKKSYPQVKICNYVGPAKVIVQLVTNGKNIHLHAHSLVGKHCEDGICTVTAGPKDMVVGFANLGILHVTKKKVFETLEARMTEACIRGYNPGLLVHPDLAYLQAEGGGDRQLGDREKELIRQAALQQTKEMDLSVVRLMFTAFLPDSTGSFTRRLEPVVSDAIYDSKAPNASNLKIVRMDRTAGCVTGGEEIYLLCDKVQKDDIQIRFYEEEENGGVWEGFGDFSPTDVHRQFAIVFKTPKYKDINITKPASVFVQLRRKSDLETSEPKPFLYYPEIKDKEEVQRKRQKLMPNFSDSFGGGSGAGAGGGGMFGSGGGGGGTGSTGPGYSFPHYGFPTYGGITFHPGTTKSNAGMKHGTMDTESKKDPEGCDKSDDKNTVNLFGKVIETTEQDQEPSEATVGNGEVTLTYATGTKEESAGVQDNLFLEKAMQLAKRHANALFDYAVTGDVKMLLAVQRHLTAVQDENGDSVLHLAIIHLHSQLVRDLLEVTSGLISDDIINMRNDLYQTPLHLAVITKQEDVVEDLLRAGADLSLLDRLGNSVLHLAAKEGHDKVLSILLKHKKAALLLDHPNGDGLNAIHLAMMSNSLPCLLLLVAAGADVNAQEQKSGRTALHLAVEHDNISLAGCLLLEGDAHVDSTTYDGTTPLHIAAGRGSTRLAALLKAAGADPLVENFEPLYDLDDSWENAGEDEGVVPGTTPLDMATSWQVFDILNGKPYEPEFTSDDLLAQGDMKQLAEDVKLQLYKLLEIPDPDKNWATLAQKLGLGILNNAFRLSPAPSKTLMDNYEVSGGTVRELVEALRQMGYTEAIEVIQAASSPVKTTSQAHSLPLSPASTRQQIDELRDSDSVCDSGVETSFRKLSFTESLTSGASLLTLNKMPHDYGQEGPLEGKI

CC(CO)OC(C)CO (configuration not stated) (tested in a mixture with another compound)
not listed: [19]
inactive: all other assays above

OC[C@@H](O)[C@@H](O)[C@H](O)[C@H](O)CO
not listed: [1]
inactive: all other assays above

Cc1ccc(C(C)C)c(O)c1
not listed: [1]
inactive: all other assays above
